High-throughput results as filed in PubChem BioAssay.
The list is not random: actives were taken first. Their share in the collection is about 15%.
HCMV inh = qHTS Assay for inhibitors of the human cytomegalovirus (HCMV); activity change, negative = inhibition, % at 57.5 µM; 410,000 tested, 4.5% active; HFF cells, HCMV-luciferase reporter, 72 h; stronger effect = lower value; in the data active = activity change below about -60%; inconclusive = no clear call, values can overlap the other calls; inactive = above about -39%; note: % is set by controls: 0 for no effect and ±100 for the full control effect
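Two-dose cell screen: HFF monolayers treated with compounds and infected with luciferase-expressing HCMV at 1 PFU/cell, 72 h at 37C, then lysed for luciferase measurement.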
Sm TGR block = qHTS Assay for the Inhibitors of Schistosoma Mansoni Peroxiredoxins | Schistosoma mansoni thioredoxin glutathione reductase (TGR), Q962Y6 | purified TGR, DTNB reduction, TNB absorbance 405 nm | Potency, µM (titrated, usually from 114 µM), without a hit: at the top dose activity change, negative = inhibition, hits mostly inhibitors | 360,000 tested, 3% active | AID 485364, 2010; note: potency is the fitted concentration of half-maximal effect; % is set by controls: 0 for no effect and ±100 for the full control effect; nearly all actives have a fitted effect of over 60% in size
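Kinetic colorimetric format: TGR-catalysed, NADPH-driven DTNB reduction monitored via TNB absorbance. Enzyme dispensed at 20 nM; compound exposure 15 min at room temperature before reaction start.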
SARS PLpro yeast = qHTS of Yeast-based Assay for SARS-CoV PLP; S. cerevisiae expressing SARS-CoV PLpro, growth rescue; Potency, µM (top dose mostly 32.9 µM), for the others: top-dose activity, positive = growth rescue, most hits filed as activators; 330,000 tested, 0.19% active; AID 485353, 2010; calls by dose curve; note: potency is the fitted concentration of half-maximal effect; 0% is about no effect; nearly all actives have a fitted effect of over 55% in size
Pf growth 96h = Primary qHTS for delayed death inhibitors of the malarial parasite plastid, 96 hour incubation; P. falciparum luciferase reporter growth, 96 h; Potency, µM (top dose mostly 28.7 µM), for inactives: at the highest dose activity change, negative = inhibition, actives largely listed as inhibitors; 320,000 tested, 6.9% active; AID 504834, 2011; note: potency is the fitted concentration of half-maximal effect; % is set by controls: 0 for no effect and ±100 for the full control effect
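Infected RBCs, 2% Hct / 0.05% parasitemia final; luciferase-reporter P. falciparum; cpd 96 h, 37 C, 5% CO2; luciferase detection reagent; luminescence.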
HCV inhibitor = qHTS Assay for Inhibitors of Hepatitis C Virus (HCV) | Huh7.5.1 HCVcc-Cre infection, luciferase reporter, 44 h | Potency, µM (doses to about 41.8 µM), for the others: at the top dose activity change, negative = inhibition, most hits filed as inhibitors | 340,000 tested, 3.4% active; note: potency is the fitted concentration of half-maximal effect; % is set by controls: 0 for no effect and ±100 for the full control effect
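HCVcc-Cre virus at an moi near 0.5 was added right after compound to cells cultured 4 h from seeding (1,000 cells/well). Luciferase activity was determined 44 h later, 15 min after substrate addition at RT.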
Pf growth 48h = Primary qHTS for delayed death inhibitors of the malarial parasite plastid, 48 hour incubation; P. falciparum luciferase growth in erythrocytes, 48 h; Potency, µM (titrated, usually from 28.7 µM), for the others: top-dose activity change, negative = inhibition, most hits filed as inhibitors; 310,000 tested, 5.9% active; AID 504832, 2011; note: potency is the fitted concentration of half-maximal effect; % is set by controls: 0 for no effect and ±100 for the full control effect
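Growth was read as firefly luciferase luminescence after a 48 h, 37 C, 5% CO2 exposure of compounds to reporter-bearing P. falciparum cultures (0.1% parasitemia, 2% hematocrit final) in Albumax-supplemented RPMI 1640.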
* = called active by the depositor; i = inactive; u = inconclusive; x = no result given; ! = not active in a repeat; [ ] = another dose, or the depositor's remark. Unless noted, calls come from the whole dose curve; as a rule, active = well fitted curve in the direction sought with a large enough effect; inconclusive = small, poorly fitted or top-dose-only effect, or another doubt; inactive = no such curve, though single readings can be large; an effect the other way counts as inactive or inconclusive.

SMILES	HCMV inh	Sm TGR block	SARS PLpro yeast	Pf growth 96h	HCV inhibitor	Pf growth 48h
COc1ccc(CNC(=O)C(CCSC)NS(=O)(=O)c2ccc3c(c2)oc(=O)n3C)cc1 (stereo unspecified)	15	5%	x	x	x	x
CCN1CCN(C(=O)c2ccc3c(c2)N(Cc2ccccc2)C(=O)c2ccccc2S3(=O)=O)CC1	8	-11%	0%	23%	-25%	6.6µM*
CCCCNC(=O)CCC(=O)Nc1ncc(-c2ccc(C)cc2)n1C	3	1%	-2%	x	14%	34%
Cc1nc([N+](=O)[O-])c(Sc2nc3ccccc3n2C)n1Cc1ccccc1	50	8.9µM*	-11%	u	13µM*	u
CCOc1ccc(N)c(SSc2cc(OCC)ccc2N)c1	-98*	-2%	-10%	u	-27%	0%
Cc1c(C)c2ccc(OCC(=O)NCCCN3CCCC3=O)cc2oc1=O	u	0%	-1%	-8%	-10%	-8%
COc1ccc(-c2n[nH]c(=S)n2C2CCCCC2)cc1	-14	89µM*	1%	x	-5%	3%
O=C(Oc1ccc2c(=O)c(Cl)coc2c1)c1cccnc1	0	32µM*	-4%	19%	20%	57%
Cc1cccc(N2CCN(C(=O)CCC(=O)N3CCOc4ccc(Cl)cc43)CC2C)c1 (stereo unspecified)	13	7%	-6%	9.3µM*	u	-6%
COc1ccc(NS(=O)(=O)c2ccc3c(c2)CC(C)N3C(C)=O)c(OC)c1 (stereo unspecified)	8	-1%	x	x	x	x
Cc1ccc(C(=O)N/N=C/c2cccc(OC(=O)/C=C/c3ccco3)c2)cn1	u	u	-2%	u	4%	31%
Cn1cc(Cl)cc1-c1ncc(Cc2c[nH]c(N)[n+]2C)o1	-12	x	x	x	x	x
CCOC(=O)c1ccc(N2C(=O)c3n[nH]c(C)c3C2c2ccc(OC)c(OC)c2)cc1 (stereo unspecified)	18	u	-5%	9.3µM*	12%	u
CCCC1C2CN(C(C)C)CC=C2C(C#N)=C(N)C1(C#N)C#N (stereo unspecified)	13	18µM*	9%	-11%	-6%	-25%
CC1=CC2OC3CC4OC(=O)C=CC=CC(=O)OCCC(C)C(O)C(=O)OCC2(CC1)C4(C)C31CO1 (stereo unspecified)	-98*	x	x	x	x	x
COc1ccc(CCCNC(=O)C2(C)Cc3c(-c4ccc5c(c4)OCO5)ccnc3O2)cc1 (stereo unspecified)	-25	x	x	x	x	x
Cc1ccc(NC(=O)CCCCCNS(=O)(=O)c2ccc(C)cc2)cc1	-8	3%	-5%	12µM*	u	u
CC(N=Cc1c(O)c2ccccc2oc1=O)C(=O)O (stereo unspecified)	72	0%	0%	23%	-7%	13%
CCOC(=O)C1CCCN(S(=O)(=O)c2ccc(S(=O)(=O)N3CCCC3)cc2)C1 (stereo unspecified)	10	0%	2%	-16%	1.4µM*	u
C#CCNC(=O)C1=C[C@@H](c2ccccc2)C[C@@H](OCCCCO)O1	-1	x	x	x	21%	x
Clc1ccc(-c2cccs2)nn1	-27	73%	4%	37%	15%	u
O=C(OCCN1CCCC1)C1(c2ccccc2)CCCC1	12	-4%	0%	0.74µM*	u	1%
O=C(Nc1cccc(S(=O)(=O)c2cccc(NC(=O)C3CC3)c2)c1)C1CC1	u	-2%	5%	11%	5.6µM*	u
CN1CCN(C(CNC(=O)C(=O)Nc2ccc3c(c2)OCCO3)c2ccc(F)cc2)CC1 (stereo unspecified)	-10	-1%	0%	u	u	u
c1ccc(-c2cn(-c3ccccc3)c3[n+]2CCS3)cc1	u	-18%	0%	u	u	u
SMILES	HCMV inh	Sm TGR block	SARS PLpro yeast	Pf growth 96h	HCV inhibitor	Pf growth 48h
C(=N\N1CCOCC1)/c1cccs1	-14	-5%	-19%	3%	36%	0%
Cc1ccc(-c2cc3c(N=O)c4ccccc4c-3n[nH]2)cc1	-94*	-7%	-3%	i	14%	138%
CCOC(=O)N1CCC(N2CCN(C3CCCC3)C(CCO)C2)CC1 (stereo unspecified)	u	9%	0%	u	6%	24%
O=C(CSc1nc(-c2ccccc2)c(-c2ccccc2)[nH]1)Nc1ccc2c(c1)OCO2	-68*	-10%	2%	u	u	-3%
O=C(c1cccc(S(=O)(=O)N2CCOCC2)c1)N(Cc1nnc(-c2ccccc2Cl)o1)C1CC1	-16	7%	0%	u	2%	u
CCCCN1C(=O)NC(=O)C2(Cc3c(nc4c(C)cccn4c3=O)N3CCc4ccccc4C32)C1=O (stereo unspecified)	-12	u	0%	0%	u	9.3µM*
CCC(O)(CCN1CCCCC1)c1ccccc1 (stereo unspecified)	5	14%	2%	-23%	-3%	16%
CCCc1nn2cc(-c3ccc(C)c(C)c3)nc2s1	-62*	-9%	x	x	x	x
O=c1cc(-c2ccccc2)[nH][nH]1	-6	-13%	-18%	-13%	23%	-4%
ClC(Cl)c1nnc(-c2ccccc2)c(-c2c[nH]c3ccccc23)n1	-86*	-13%	-2%	9.3µM*	u	u
Cc1ccc(C(=O)NCC(c2ccco2)N2CCOCC2)cc1 (stereo unspecified)	-20	3%	-3%	6.6µM*	-3%[8.37 µM]	u
CC1CCOC(=O)C=CC=CC(=O)OC2CC3OC4C5OC5(C)C(O)CC4(COC(=O)C1O)C2(C)C31CO1 (stereo unspecified)	-98*	x	x	x	x	x
Cc1cc([N+](=O)[O-])ccc1NCc1ccc2c(c1)OCCO2	59	4%	-11%	u	10µM*	u
CCOC(=O)c1c(C)oc2nc(C)nc(N3CCN(c4cccc(C(F)(F)F)c4)CC3)c12	-64*	31%	x	x	x	x
Cc1ccc(S(=O)(=O)N(C)C[C@@H]2OCc3ccccc3-c3c(n(C)c4ccccc34)C(=O)N([C@H](C)CO)C[C@@H]2C)cc1	-60*	x	x	x	x	x
CCc1nc2ccc(C(=O)N3CCN(C)CC3)cn2c1N(CCC(C)C)CCN(C)C	-72*	x	x	x	x	x
CCN(CC)S(=O)(=O)c1ccc(S(=O)(=O)N2CCC(C(=O)NC3CCN(Cc4ccccc4)CC3)CC2)cc1	x	u	8%	u	-24%	-11%
